Experimental data published in PubChem BioAssay (NCI).
The panel holds about 79,000 compounds, 15% with a hit somewhere; the sample as a whole holds those more often. Calls of active or inactive are those of the source. No stated cut-off is given here; in the data, active means growth inhibition above about 70%; inactive means the rest.

Tests used:
[1] = NCI Yeast Anticancer Drug Screen. Data for the rad50 strain (AID 155);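 further: 0% = growth of vehicle-only cultures of the same strain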; conditions: S. cerevisiae rad50 strain growth inhibition, stronger effect = higher value
In short: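 A DNA repair-deficient yeast mutant serves as the test organism; compound-induced growth inhibition is calculated against vehicle-treated cells.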

[2] = NCI Yeast Anticancer Drug Screen. Data for the mec2-1 strain (AID 157); conditions: S. cerevisiae mec2-1 strain, stronger effect = higher value
In short: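 Mutant yeast (mec2-1) grown with compound; growth inhibition relative to vehicle control reported.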

[3] = NCI Yeast Anticancer Drug Screen. Data for the sgs1 mgt1 strain (AID 161);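 further: 0% = growth of cultures given vehicle only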; conditions: S. cerevisiae sgs1 mgt1 strain, stronger effect = higher value
In short: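 Growth of a repair-deficient yeast mutant was monitored after compound treatment and expressed as inhibition relative to vehicle-treated cultures.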

[4] = NCI Yeast Anticancer Drug Screen. Data for the cln2 rad14 strain (AID 165);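 further: 0% = growth equal to vehicle treated cultures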; conditions: S. cerevisiae cln2 rad14 strain, stronger effect = higher value
In short: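 Readout is yeast growth inhibition versus vehicle-treated controls, using a strain with cln2 and rad14 alterations exposed to compound.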

[5] = NCI Yeast Anticancer Drug Screen. Data for the bub3 strain (AID 167); conditions: S. cerevisiae bub3 mutant strain, stronger effect = higher value
In short: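 Inhibition values come from growth of compound-treated mutant yeast normalised to vehicle-treated controls.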

[6] = NCI Yeast Anticancer Drug Screen. Data for the mlh1 rad18 strain (AID 175); conditions: S. cerevisiae mlh1 rad18 strain growth inhibition, stronger effect = higher value
In short: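 Genetically defined yeast (DNA repair-deficient) exposed to compounds; growth inhibition determined relative to vehicle.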

[7] = at 5.0 µM (retest, dose inferred, filed as 0.5)
[8] = at 50.0 µM (retest, dose inferred, filed as 5.0)

Measured: growth inhibition

CCCCc1ccc2nc(C)cc(N=[N+]=[N-])c2c1
active: [1]; [8] 98% | [1]; at 50.0 µM 89.7% | [2]; [8] 90% | [2]; at 50.0 µM 99% | [3]; [8] 96% | [3]; at 50.0 µM 94.8% | [4]; at 50.0 µM 94.7% | [5]; [8] 92% | [5]; at 50.0 µM 97.2% | [6]; [8] 98% | [6]; at 50.0 µM 96.3%
inactive: [1]; [7] 2% | [2]; [7] -14% | [3]; [7] -6% | [4]; [7] -14% | [4]; [8] 48% | [5]; [7] -9% | [6]; [7] -2%

CCOC(=O)CN1C(=O)S/C(=C/c2ccc([N+](=O)[O-])o2)C1=O
inactive: [1]; [7] 9% | [2]; [7] 3% | [3]; [7] 12% | [4]; [7] -3% | [4]; at 50.0 µM 56.3% | [5]; [7] 3% | [6]; [7] 21%
active: [1]; [8] 93% | [1]; at 50.0 µM 77.2% | [2]; [8] 94% | [2]; at 50.0 µM 76% | [3]; [8] 98% | [3]; at 50.0 µM 91.3% | [4]; [8] 89% | [5]; [8] 96% | [5]; at 50.0 µM 86% | [6]; [8] 96% | [6]; at 50.0 µM 87.1%

C[n+]1c(-c2ccc(/C=N\Nc3nnc(S)n3/N=C/c3ccc(-c4cn5ccccc5[n+]4C)cc3)cc2)cn2ccccc21
active: [1]; [8] 98% | [1]; at 50.0 µM 94.5% | [2]; [8] 96% | [2]; at 50.0 µM 92.9% | [3]; [8] 97% | [3]; at 50.0 µM 95.8% | [4]; [8] 94% | [4]; at 50.0 µM 92.1% | [5]; [8] 98% | [5]; at 50.0 µM 93% | [6]; [8] 97% | [6]; at 50.0 µM 96.8%
inactive: [1]; [7] 7% | [2]; [7] -16% | [3]; [7] 3% | [4]; [7] 4% | [5]; [7] 29% | [6]; [7] 10%

CC(=O)OC1CCC2(C)C(CCC3C2CCC2(C)C4CCC32OC(=O)C4CC(=O)O)C1 (configuration not stated)
active: [1]; at 50.0 µM 86.6% | [2]; at 50.0 µM 89.5% | [3]; at 50.0 µM 89.5% | [4]; at 50.0 µM 90.5% | [5]; at 50.0 µM 73% | [6]; at 50.0 µM 93.5%
inactive: [1]; [7] 3% | [1]; [8] 36% | [2]; [7] -32% | [2]; [8] 48% | [3]; [7] -12% | [3]; [8] 13% | [4]; [7] 7% | [4]; [8] 49% | [5]; [7] -2% | [5]; [8] 49% | [6]; [7] 10% | [6]; [8] 65%
